Source: the supplement of paper PMC12067926

Experiments:
Assay in all cases: relative growth (AUC of 72 h growth curve relative to DMSO control, dAUC) (ratio); higher = more growth (less inhibition), active = hit call of the paper
Conditions in all cases: 20 µM;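 active = growth AUC significantly below the DMSO wells by Dunnett test; inactive = the rest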
[1] = test system: Prolinoborus 1 (Prolinoborus fasciculus)
Outline: (§1)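 Bacterial isolates from Icelandic stream sediments and Silwood Park soil, plus whole sediment communities, were grown to carrying capacity in Luria–Bertani medium, then diluted 1:100 into 96-well plates with each chemical at 20 µM (1% DMSO). A600 was read hourly for 72 h on a plate reader, with brief shaking before each read. Relative growth (dAUC) is the spline-integrated area under the growth curve, averaged over three biological replicates and divided by the mean of the DMSO controls.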

[2] = test system: Pseudomonas 1 (Pseudomonas baetica)
Outline: as §1

[3] = test system: Pseudomonas 2 (Pseudomonas vancouverensis)
Outline: as §1

[4] = test system: Pseudomonas 3 (Pseudomonas mandelii)
Outline: as §1

[5] = test system: Pseudomonas 4 (Pseudomonas peli)
Outline: as §1

[6] = test system: Pseudomonas 5 (Pseudomonas baetica)
Outline: as §1

[7] = test system: Pseudomonas 6 (Pseudomonas sp.)
Outline: as §1

[8] = test system: Rhizobium 1 (Rhizobium herbae)
Outline: as §1

[9] = test system: Serratia 1 (Serratia sp. 2015-2462-01)
Outline: as §1

[10] = test system: Sphingomonas 2 (Sphingomonas sp.)
Outline: as §1

Compound | relative growth [1] | relative growth [2] | relative growth [3] | relative growth [4] | relative growth [5] | relative growth [6] | relative growth [7] | relative growth [8] | relative growth [9] | relative growth [10]
COP(=S)(OC)Oc1ccc(SC)c(C)c1 | 0.975 (inactive) | 0.988 (inactive) | 0.973 (inactive) | 1.01 (inactive) | 0.957 (inactive) | 1.01 (inactive) | 1.01 (inactive) | 0.937 (inactive) | 0.998 (inactive) | 0.974 (inactive)
Cc1cc(C)c(C2=C(OC(=O)CC(C)(C)C)C3(CCCC3)OC2=O)c(C)c1 | 0.977 (inactive) | 1.1 (inactive) | 1.12 (inactive) | 1.09 (inactive) | 1 (inactive) | 1.03 (inactive) | 1.2 (inactive) | 0.937 (inactive) | 1.03 (inactive) | 1.01 (inactive)
COc1cc(OC)nc(NC(=O)NS(=O)(=O)c2ncccc2C(=O)N(C)C)n1 | 0.999 (inactive) | 0.988 (inactive) | 1 (inactive) | 1.01 (inactive) | 0.993 (inactive) | 0.996 (inactive) | 0.943 (inactive) | 0.992 (inactive) | 1 (inactive) | 1 (inactive)
O=C(NCCc1ncc(C(F)(F)F)cc1Cl)c1ccccc1C(F)(F)F | 0.967 (inactive) | 1.08 (inactive) | 0.981 (inactive) | 1.07 (inactive) | 0.964 (inactive) | 0.99 (inactive) | 1.05 (inactive) | 0.94 (inactive) | 0.971 (inactive) | 1.02 (inactive)
OC(Cc1ccccc1Cl)(Cn1nc[nH]c1=S)C1(Cl)CC1 (stereo not given) | 1.02 (inactive) | 1.02 (inactive) | 0.995 (inactive) | 1.01 (inactive) | 1 (inactive) | 0.995 (inactive) | 0.982 (inactive) | 1.07 (inactive) | 1.05 (inactive) | 0.981 (inactive)
CS(=O)(=O)NC(=O)c1cc(Oc2ccc(C(F)(F)F)cc2Cl)ccc1[N+](=O)[O-] | 1.01 (inactive) | 1.01 (inactive) | 1 (inactive) | 1 (inactive) | 0.996 (inactive) | 1.04 (inactive) | 1.07 (inactive) | 0.917 (inactive) | 1.02 (inactive) | 1.02 (inactive)
CCOP(=S)(OCC)Oc1nc(Cl)c(Cl)cc1Cl | 0.989 (inactive) | 1.04 (inactive) | 1.01 (inactive) | 1.05 (inactive) | 0.991 (inactive) | 1.06 (inactive) | 1.08 (inactive) | 0.929 (inactive) | 0.993 (inactive) | 1.07 (inactive)
Cc1cc(C)nc(Nc2ccccc2)n1 | 0.979 (inactive) | 0.925 (inactive) | 0.956 (inactive) | 1.03 (inactive) | 0.947 (inactive) | 0.99 (inactive) | 1.03 (inactive) | 0.868 (inactive) | 0.937 (inactive) | 0.984 (inactive)
CC1(C)CON(Cc2ccccc2Cl)C1=O | 0.954 (inactive) | 1.01 (inactive) | 0.981 (inactive) | 1.06 (inactive) | 0.975 (inactive) | 1.06 (inactive) | 1.13 (inactive) | 0.983 (inactive) | 0.94 (inactive) | 1.15 (inactive)
CCC(CC)Nc1c([N+](=O)[O-])cc(C)c(C)c1[N+](=O)[O-] | 0.939 (inactive) | 1.13 (inactive) | 0.981 (inactive) | 1.03 (inactive) | 0.949 (inactive) | 1.05 (inactive) | 1.04 (inactive) | 0.957 (inactive) | 0.929 (inactive) | 0.998 (inactive)
COc1ncc(F)c2nc(S(=O)(=O)Nc3c(F)cccc3F)nn12 | 1.01 (inactive) | 1.05 (inactive) | 1.02 (inactive) | 1.01 (inactive) | 0.989 (inactive) | 0.958 (inactive) | 0.99 (inactive) | 0.982 (inactive) | 1.03 (inactive) | 1.04 (inactive)
O=C1C2(Cl)C3(Cl)C4(Cl)C(Cl)(Cl)C5(Cl)C3(Cl)C1(Cl)C5(Cl)C24Cl (stereo not given) | 0.943 (inactive) | 1.01 (inactive) | 0.962 (inactive) | 0.955 (inactive) | 0.934 (inactive) | 1.07 (inactive) | 1.14 (inactive) | 0.292 (active) | 0.909 (inactive) | 0.382 (active)
CO/C=C(/C(=O)OC)c1ccccc1COc1cccc(C(F)(F)F)n1 | 0.929 (inactive) | 1.02 (inactive) | 0.958 (inactive) | 0.991 (inactive) | 0.97 (inactive) | 1.05 (inactive) | 1.11 (inactive) | 0.96 (inactive) | 0.966 (inactive) | 1 (inactive)
CC(Oc1ccc(Oc2nc3ccc(Cl)cc3o2)cc1)C(=O)O (stereo not given) | 0.978 (inactive) | 0.948 (inactive) | 1 (inactive) | 0.97 (inactive) | 1.01 (inactive) | 0.962 (inactive) | 0.916 (inactive) | 1.07 (inactive) | 1.04 (inactive) | 1.12 (inactive)
CCCCCCCCCCCCNC(=N)N | 0.00813 (active) | 1.05 (inactive) | 0.94 (inactive) | 0.902 (inactive) | 0.847 (active) | 0.904 (inactive) | 0.922 (inactive) | 0.00569 (active) | 0.00141 (active) | 0.00501 (active)
CNC(=O)CSP(=S)(OC)OC | 0.985 (inactive) | 0.984 (inactive) | 0.991 (inactive) | 1.02 (inactive) | 0.963 (inactive) | 1.02 (inactive) | 1.19 (inactive) | 1.05 (inactive) | 0.96 (inactive) | 1.07 (inactive)
Cc1cc(C(F)(C(F)(F)F)C(F)(F)F)ccc1NC(=O)c1cccc(I)c1C(=O)NC(C)(C)CS(C)(=O)=O | 0.933 (inactive) | 0.728 (inactive) | 0.842 (active) | 0.883 (inactive) | 1.13 (inactive) | 0.92 (inactive) | 0.776 (inactive) | 0.937 (inactive) | 1.19 | 0.654 (active)
COP(=S)(OC)SCN1C(=O)c2ccccc2C1=O | 1.08 (inactive) | 0.986 (inactive) | 0.981 (inactive) | 0.971 (inactive) | 0.962 (inactive) | 1.03 (inactive) | 1.12 (inactive) | 0.943 (inactive) | 0.972 (inactive) | 1.01 (inactive)
CCC(C)c1ccccc1OC(=O)NC (stereo not given) | 1.02 (inactive) | 0.95 (inactive) | 1.01 (inactive) | 1.07 (inactive) | 1.01 (inactive) | 1.04 (inactive) | 1.09 (inactive) | 1.01 (inactive) | 0.971 (inactive) | 1 (inactive)
C[C@@H]1[C@@H](c2ccc(Cl)cc2)SC(=O)N1C(=O)NC1CCCCC1 | 0.994 (inactive) | 0.933 (inactive) | 0.976 (inactive) | 1.02 (inactive) | 1 (inactive) | 1.05 (inactive) | 1.13 (inactive) | 0.964 (inactive) | 1 (inactive) | 0.987 (inactive)
COc1ccc(-c2ccccc2)cc1NNC(=O)OC(C)C | 0.918 (inactive) | 1.14 (inactive) | 0.964 (inactive) | 1.05 (inactive) | 0.951 (inactive) | 1.08 (inactive) | 1.17 (inactive) | 0.865 (inactive) | 0.932 (inactive) | 0.92 (inactive)
N#CC(CCc1ccc(Cl)cc1)(Cn1cncn1)c1ccccc1 (stereo not given) | 0.902 (inactive) | 0.999 (inactive) | 0.921 (inactive) | 0.992 (inactive) | 0.934 (inactive) | 0.932 (inactive) | 0.909 (inactive) | 0.947 (inactive) | 0.921 (inactive) | 1.08 (inactive)
CNC(=O)Oc1cccc2ccccc12 | 1 (inactive) | 0.973 (inactive) | 1.04 (inactive) | 0.996 (inactive) | 1.01 (inactive) | 1.04 (inactive) | 1.12 (inactive) | 0.906 (inactive) | 0.932 (inactive) | 0.986 (inactive)
O=C(Nc1ccc(F)cc1F)c1cccnc1Oc1cccc(C(F)(F)F)c1 | 1.03 (inactive) | 1.09 (inactive) | 1.01 (inactive) | 1.05 (inactive) | 1.01 (inactive) | 1.06 (inactive) | 1.13 (inactive) | 0.66 (inactive) | 1.02 (inactive) | 1.16 (inactive)
Cc1cccc2sc3nncn3c12 | 1.01 (inactive) | 1.18 (inactive) | 0.997 (inactive) | 1.03 (inactive) | 0.947 (inactive) | 1.04 (inactive) | 1.1 (inactive) | 0.846 (inactive) | 0.947 (inactive) | 0.944 (inactive)
CNC(=O)/C=C(\C)OP(=O)(OC)OC | 0.971 (inactive) | 1.05 (inactive) | 0.988 (inactive) | 1.03 (inactive) | 0.964 (inactive) | 0.96 (inactive) | 0.989 (inactive) | 1.09 (inactive) | 0.937 (inactive) | 0.926 (inactive)
CCOCn1c(-c2ccc(Cl)cc2)c(C#N)c(Br)c1C(F)(F)F | 1.01 (inactive) | 1.05 (inactive) | 1 (inactive) | 1.04 (inactive) | 1.02 (inactive) | 0.998 (inactive) | 1.11 (inactive) | 1.07 (inactive) | 1.01 (inactive) | 0.848 (inactive)
N#CCNC(=O)c1cnccc1C(F)(F)F | 1.03 (inactive) | 1.05 (inactive) | 0.996 (inactive) | 0.97 (inactive) | 0.996 (inactive) | 1.01 (inactive) | 1.07 (inactive) | 0.857 (inactive) | 0.947 (inactive) | 1.08 (inactive)
CCSC(C)CC1CC(=O)C(/C(CC)=N/OC/C=C/Cl)=C(O)C1 (mixture of isomers) | 0.983 (inactive) | 1.07 (inactive) | 0.999 (inactive) | 1.02 (inactive) | 1.01 (inactive) | 1.05 (inactive) | 1.14 (inactive) | 0.924 (inactive) | 0.973 (inactive) | 1.18 (inactive)
